Bioassay records deposited in PubChem BioAssay by Broad Institute.
Casp6 inh: inhibitors of human caspase-6; purified caspase-6, Z-VEID-R110 cleavage fluorescence; inhibition, % at 12.5 µM; actives 0.53% (n = 350,000);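 active = mean inhibition across replicates at least about 35%, with every replicate also reaching that limit, limit read from the data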;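 also: 0% = median of neutral control wells and 100% = no fluorescence left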
Target sequence (P55212 24-179 limits assumed): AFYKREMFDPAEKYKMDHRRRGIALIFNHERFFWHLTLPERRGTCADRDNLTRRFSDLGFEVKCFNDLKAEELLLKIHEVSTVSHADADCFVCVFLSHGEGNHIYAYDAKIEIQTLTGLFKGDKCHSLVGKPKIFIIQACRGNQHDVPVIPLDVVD
Target sequence (P55212 194-293 limits assumed): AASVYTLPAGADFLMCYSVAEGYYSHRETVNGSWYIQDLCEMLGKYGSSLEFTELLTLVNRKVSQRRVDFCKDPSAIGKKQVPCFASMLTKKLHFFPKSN
PfHsp90 yeast 2: inhibits growth of yeast expressing Plasmodium falciparum Hsp90; actives 0.32% (n = 310,000); S. cerevisiae expressing PfHsp90, BacTiter-Glo ATP, 48 h; yeast lacking PDR1 and PDR3 efflux regulators; inhibition, % at 9.4 µM;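 active = every replicate shows inhibition above about 80%, whatever the replicate mean, limit read from the data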;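 also: 0% = DMSO neutral controls and 100% = 20 µM radicicol positive controls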
ARNT-TACC3 inh: ARNT/TACC3 interaction disruption; actives 0.66% (n = 390,000); AlphaScreen His-ARNT PAS-B/GST-TACC3 binding, luminescence; TACC3 fragment carries E629A point mutation; inhibition, % at 9.99 µM;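 active = mean inhibition of replicates at least 50% and at least half of replicates each reaching 50%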;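 also: 0% = complete ARNT plus TACC3 wells and 100% = ARNT alone without TACC3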
SIRT5 block: sirtuin-5 (human) deacylase inhibition. Q9NXA8. Purified SirT5, succinyl-peptide AMC, trypsin-coupled fluorescence. inhibition, % at 15 µM. actives 1.1% (n = 330,000); in the data active = inhibition above about 15%
Target sequence (Q9NXA8 whole entry, looked up): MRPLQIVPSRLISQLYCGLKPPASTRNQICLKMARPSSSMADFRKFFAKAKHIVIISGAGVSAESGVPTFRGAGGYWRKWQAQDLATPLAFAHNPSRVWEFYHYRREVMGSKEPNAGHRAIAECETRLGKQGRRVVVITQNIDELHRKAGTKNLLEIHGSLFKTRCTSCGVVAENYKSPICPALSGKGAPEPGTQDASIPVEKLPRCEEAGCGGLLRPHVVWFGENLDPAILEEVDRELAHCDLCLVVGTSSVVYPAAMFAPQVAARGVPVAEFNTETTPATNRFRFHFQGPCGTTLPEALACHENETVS
NSD2 inh: inhibitors of human histone methyltransferase NSD2. inhibition, % at 12.5 µM. actives 0.54% (n = 310,000). O96028. NSD2 peptide methylation, AlphaScreen, 120 min. AID 743445; in the data active = inhibition above about 50%
An asterisk follows results filed as active; ! = not confirmed by another sample. The list is not random: actives were taken first. Their share in the collection is about 2.1%.

C/C=C(/C)C(=O)O[C@@H]1c2c(ccc3ccc(=O)oc23)OC(C)(C)[C@@H]1OC(=O)/C(C)=C\C was read as Casp6 inh -6, PfHsp90 yeast 2 16, ARNT-TACC3 inh 3 and SIRT5 block 31*.
For CCN(C(=O)COc1ccccc1C(=O)NCc1ccccc1)C1CCS(=O)(=O)C1 (stereo unspecified) the results were Casp6 inh 3, PfHsp90 yeast 2 -7, ARNT-TACC3 inh -4, SIRT5 block -4 and NSD2 inh 0.
For C=C(C)CN(CC)C(=O)c1ccc(OC2CCN(S(=O)(=O)N(C)C)CC2)cc1 the results were Casp6 inh 0, PfHsp90 yeast 2 -10, ARNT-TACC3 inh 1, SIRT5 block 17* and NSD2 inh 0.
For CC1=NN(c2ccc([N+](=O)[O-])cc2)C(=O)C1 the results were Casp6 inh 15, ARNT-TACC3 inh 45*, SIRT5 block 4 and NSD2 inh 10.
Screening CO[C@H]1CC[C@H]2CCN(C)C(=O)[C@@H](C)[C@H](OC)CN(C)C(=O)c3cc(C#N)ccc3OC[C@@H]1O2 returned Casp6 inh -71, ARNT-TACC3 inh -1 and SIRT5 block 16*.
Screening O=c1cnnc(N/N=C/C2CC=CCC2)[nH]1 (stereo unspecified) returned Casp6 inh 0, PfHsp90 yeast 2 -5, ARNT-TACC3 inh 65*, SIRT5 block 0 and NSD2 inh -2.
COc1ccc(S(=O)(=O)N(C)C[C@H]2OCCCC[C@@H](C)Oc3ccc(NS(=O)(=O)c4cccs4)cc3C(=O)N([C@H](C)CO)C[C@H]2C)cc1 was read as Casp6 inh 1, ARNT-TACC3 inh -3 and SIRT5 block 2.
`C[C@@H]1CN([C@@H](C)CO)C(=O)Cc2cc(NS(=O)(=O)c3cn(C)cn3)ccc2O[C@@H]1CN(C)S(=O)(=O)c1ccc(F)cc1` gave Casp6 inh -2 and SIRT5 block 4.
O=C(O)c1ccccc1N=Nc1c(O)[nH]c2ccc([N+](=O)[O-])cc12 was read as PfHsp90 yeast 2 -13 and ARNT-TACC3 inh 47*.
For Cc1c(-c2ccc(OCCN3CCOCC3)cc2)c(=O)oc2ccc3ccccc3c12 the results were Casp6 inh -3 and SIRT5 block 19*.
Screening C[C@H]1CN([C@@H](C)CO)C(=O)c2c(c3ccccc3n2C)-c2ccccc2CO[C@@H]1CN(C)Cc1ccc2c(c1)OCO2 returned Casp6 inh 4 and SIRT5 block 19*.
`C[C@H]1c2cccc(O)c2C(O)=C2C(=O)C3(O)C(O)=C(C(N)=O)C(=O)[C@@H](N(C)C)[C@@H]3[C@@H](O)[C@@H]21` (stereo partly specified) gave Casp6 inh 24, PfHsp90 yeast 2 -1, ARNT-TACC3 inh 26 and SIRT5 block -2.
Screening CC(Sc1nncs1)C(=O)Nc1ccc(S(=O)(=O)Nc2ncccn2)cc1 (stereo unspecified) returned Casp6 inh 0, ARNT-TACC3 inh 48*, SIRT5 block -5 and NSD2 inh -3.
Cc1cc(C(=O)Nc2cccc3c2O[C@@H](CN(C)S(=O)(=O)c2ccccc2)[C@@H](C)CN([C@@H](C)CO)C3=O)n(C)n1 was read as Casp6 inh -5, ARNT-TACC3 inh -26 and SIRT5 block 5.
`COc1ccc(S(=O)(=O)Nc2ccc3c(c2)CC(=O)N([C@H](C)CO)C[C@@H](C)[C@H](CN(C)C(=O)Nc2cccc4ccccc24)O3)cc1` gave Casp6 inh 15, ARNT-TACC3 inh -2 and SIRT5 block -3.
Screening CO[C@H]1CN(C)C(=O)c2ccc(NS(C)(=O)=O)cc2OC[C@H](C)N(C(=O)c2ccc3c(c2)OCO3)C[C@H]1C returned ARNT-TACC3 inh -3.
`C[C@@H]1CN([C@H](C)CO)C(=O)Cc2cc(NC(=O)Cc3cn(C)c4ccccc34)ccc2O[C@@H]1CN(C)C` gave Casp6 inh -1, ARNT-TACC3 inh -4 and SIRT5 block 26*.
Screening C[C@@H]1CCCCO[C@@H](CN(C)C(=O)CCCN(C)C)[C@@H](C)CN([C@H](C)CO)C(=O)c2cc(NC(=O)c3ccccc3)ccc2O1 returned ARNT-TACC3 inh 1 and SIRT5 block -3.
Screening COc1cccc2sc(Nc3nc(-c4ccccn4)cs3)nc12 returned PfHsp90 yeast 2 107* and ARNT-TACC3 inh 45*.
COc1ccccc1-c1cnc2c(c1)C(=O)N([C@@H](C)CO)C[C@@H](C)[C@@H](CN(C)Cc1cccnc1)O2 was read as Casp6 inh -2, ARNT-TACC3 inh -1 and SIRT5 block 0.
For O=C(O)CCCNC(=O)/C=C/c1ccco1 the results were Casp6 inh 60*, PfHsp90 yeast 2 26, ARNT-TACC3 inh -7, SIRT5 block 0 and NSD2 inh 24.
`C/C(=N\Nc1nnc(C)c(=O)[nH]1)C(=O)O` gave PfHsp90 yeast 2 -25, ARNT-TACC3 inh 66* and NSD2 inh -1.
Screening CCn1c(C)nc2cc(C(=O)N/N=C/c3cccc(OC)c3O)ccc21 returned Casp6 inh -7, PfHsp90 yeast 2 13, ARNT-TACC3 inh 40*, SIRT5 block -1 and NSD2 inh 0.
COc1ccc(S(=O)(=O)N(C)C[C@H]2Oc3ccc(NC(=O)CCC(F)(F)F)cc3CC(=O)N([C@@H](C)CO)C[C@@H]2C)cc1 was read as Casp6 inh 0, ARNT-TACC3 inh -10 and SIRT5 block 0.
Screening C[C@H]1CN([C@@H](C)CO)C(=O)c2cc(NC(=O)CCCN(C)C)ccc2O[C@H]1CN(C)CC1CCCCC1 returned ARNT-TACC3 inh -2 and SIRT5 block 3.
For Cc1ccccc1-c1ccc([C@H]2[C@H](CO)N3CCCCN(S(=O)(=O)c4ccc(F)cc4)C[C@@H]23)cc1 the results were ARNT-TACC3 inh 15 and SIRT5 block 21*.
Screening COc1ccc(NC(=S)NCc2ccco2)cc1 returned NSD2 inh 1.
For CC1=NN(c2cc(Cl)c(S(=O)(=O)O)cc2Cl)C(=O)C1 the results were Casp6 inh 6, PfHsp90 yeast 2 39, ARNT-TACC3 inh 30* and NSD2 inh 6.
For COc1ccc(S(=O)(=O)N2CCCCN3[C@H](C2)[C@H](c2ccc(C#CC(C)C)cc2)[C@@H]3CO)cc1 the results were Casp6 inh -5, ARNT-TACC3 inh 7 and SIRT5 block 16*.
COc1cccc(/C=N/NC(=S)Nc2cccnc2)c1 was read as Casp6 inh -2, PfHsp90 yeast 2 -9, ARNT-TACC3 inh 3, SIRT5 block -2 and NSD2 inh -1.
`CCCCn1c2nc3ccccc3nc2c2c(=N)oc(C)nc21` gave Casp6 inh -2, PfHsp90 yeast 2 -32, ARNT-TACC3 inh 0, SIRT5 block -1 and NSD2 inh 5.
Screening COCC(=O)Nc1ccc2c(c1)C(=O)N(C)C[C@H](OC)[C@@H](C)CN(Cc1ccccc1OC)[C@@H](C)CO2 returned Casp6 inh 1, ARNT-TACC3 inh -9 and SIRT5 block 0.
For O=C(NCc1ccccc1Cl)[C@H]1[C@H](CO)[C@H]2Cn3c(cccc3=O)[C@H]2N1C(=O)C1CCCC1 the results were Casp6 inh -4, ARNT-TACC3 inh -6 and SIRT5 block 4.
